Shown are actives, neighbours in structure and some others; about 3.4% of the full set was active somewhere.
GPR151 activ: activates the human receptor GPR151; Q8TDV0; PathHunter beta-arrestin GPR151 cells, luminescence; activation, % at 11.2 µM; 650,000 compounds, 1% hits; AID 1508602; in the data active = activation above about 4.9%
FBW7 activator: activators of human E3 ligase FBW7 | 650,000 compounds, 0.13% hits | Q969H0 | AlphaScreen FBW7–phospho-cyclin E peptide binding, activator screen | normalized activity (activation), % at 26.1 µM; in the data active = normalized activity above about 1.9%;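 note: purified mutant Fbw7 with reduced substrate affinity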
Target sequence (Q969H0 whole entry, looked up): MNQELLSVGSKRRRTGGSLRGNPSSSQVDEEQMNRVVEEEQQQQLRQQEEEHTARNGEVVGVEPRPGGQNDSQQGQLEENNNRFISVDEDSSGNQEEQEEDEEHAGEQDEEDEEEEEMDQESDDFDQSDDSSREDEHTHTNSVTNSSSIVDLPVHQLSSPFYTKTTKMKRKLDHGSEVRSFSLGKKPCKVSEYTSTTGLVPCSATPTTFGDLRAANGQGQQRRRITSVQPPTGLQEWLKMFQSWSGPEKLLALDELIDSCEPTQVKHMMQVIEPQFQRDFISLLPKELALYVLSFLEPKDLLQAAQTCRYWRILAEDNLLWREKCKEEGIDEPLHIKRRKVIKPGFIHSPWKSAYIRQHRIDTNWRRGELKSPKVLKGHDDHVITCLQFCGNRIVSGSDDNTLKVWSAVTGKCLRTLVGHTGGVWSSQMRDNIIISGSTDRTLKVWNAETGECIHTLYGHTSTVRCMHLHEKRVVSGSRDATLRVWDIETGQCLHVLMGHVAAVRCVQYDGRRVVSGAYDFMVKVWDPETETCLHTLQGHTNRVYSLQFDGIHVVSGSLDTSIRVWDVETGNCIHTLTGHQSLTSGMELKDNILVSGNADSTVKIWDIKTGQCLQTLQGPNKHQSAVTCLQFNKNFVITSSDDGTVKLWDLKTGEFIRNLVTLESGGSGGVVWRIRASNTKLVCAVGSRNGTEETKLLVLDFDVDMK
TEAD-YAP block: TEAD-YAP interaction inhibition | HEK-TIYL cells, TEAD-Gal4/YAP UAS-luciferase luminescence | inhibition, % at 9.12 µM | 640,000 compounds, 1.4% hits; in the data active = inhibition above about 32%
MITF inh: inhibitors of human MITF; inhibition, % at 2.6 µM; AlphaScreen MITF homodimerization, bead proximity signal; 650,000 compounds, 0.91% hits; AID 1259374; in the data active = inhibition above about 50%
MITF confirm: confirmation of human MITF inhibitors | 4,700 compounds, 16% hits | shares compounds with MITF inh | inhibition, % at 2.6 µM | AlphaScreen MITF homodimerization, biotin/His-MITF beads;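 active = inhibition above a cutoff derived from the DMSO control wells, cut at about 28% in these data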;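 note: inhibitors lower the bead chemiluminescence by keeping MITF from dimerizing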
AlphaScreen DR: AlphaScreen optical interference, dose response counter-screen | IC50, µM | shares compounds with MITF inh | 480 compounds, 6% hits | AlphaScreen optical interference counterscreen, cell-free; call rule not given here
AlphaScreen intf2: optically interferes with AlphaScreen signal; shares compounds with MITF inh; LysRS AlphaScreen counterscreen, signal interference, triplicate; inhibition, % at 2.6 µM; 4,700 compounds, 7.6% hits; AID 1259376;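 active = inhibition above a cutoff derived from the DMSO control wells, cut at about 30% in these data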
Numbers stand for hits; i = inactive; nt = no result given.

SMILES	GPR151 activ	FBW7 activator	TEAD-YAP block	MITF inh	MITF confirm	AlphaScreen intf2	others
COc1ccc(C2C(=O)c3ccccc3C2=O)cc1	i	i	i	i	nt	nt
COc1ccc(C2=Nc3ccccc3N=C(c3ccc4ccccc4c3O)C2)cc1	i	i	i	i	nt	nt
O=C(c1cc(F)cc(F)c1)N1CC[C@@H](c2ccccc2)[C@H](O)C1	i	i	i	53	i	i
CCCCc1ccc(N2CCCn3c2nc2c3c(=O)[nH]c(=O)n2C)cc1	i	i	i	i	nt	nt
O=C1CC(N2CCN(c3ccc(Cl)cc3)CC2)C(=O)N1CCc1ccccc1 (centres undefined)	i	i	i	53	i	i
CCc1ccc(C2C(C#N)=C(N)N(c3ccc(OC)cc3)C3=C2C(=O)CC(C)(C)C3)cc1 (centres undefined)	i	i	i	i	nt	nt
COc1ccc(CNC(=O)CN(C)Cc2ccc(C(C)(C)C)cc2)cc1	i	i	i	74	i	i
Cc1nc2c(C(=O)N3CCOCC3)cnn2c(C)c1Cc1ccccc1Cl	i	i	i	i	nt	nt
COCCNc1ccc2ncc(-c3cccc(C(F)(F)F)c3)n2n1	i	i	i	64.7	i	i
CC(=O)c1ccc(NC(=O)c2ccccc2C(=O)O)cc1	i	i	i	i	nt	nt
CCC(C#N)(CC)C(=O)NC(=O)NC(C)C	i	i	i	i	nt	nt
Cc1nc2nc(CNC(=O)OC(C)(C)C)nn2c(C)c1CCC(=O)NCc1ccccc1	i	i	i	i	nt	nt
CCN1CCN(CCOc2ccc(F)cc2)CC1	i	i	i	80.7	i	i
COCCN1COc2c(cc(Cl)c3cccnc23)C1	i	i	i	66	48	92
O=C(NC1CCN(C(=O)Nc2cccc(F)c2)CC1)c1cccc(F)c1	i	i	i	i	nt	nt
O=C(Nn1c(-c2ccccc2F)nc2ccccc2c1=O)c1cc(Cl)ccc1[N+](=O)[O-]	i	i	i	i	nt	nt
Cc1ccccc1CN1CCC(N2CCN(CCO)CC2)CC1	i	i	i	58.6	i	i
O=C(O)c1ccc(/C=C2/NC(=O)N(c3ccc(Cl)cc3)C2=O)cc1	i	i	i	i	nt	nt
COc1ccc(Br)cc1CN1CCN(S(=O)(=O)c2ccc(F)cc2)CC1	i	i	i	58.9	i	i
CCCn1cc(NC(=O)c2cc(-c3ccccc3N)no2)cn1	i	i	i	73.2	i	i
Cc1nn(C(=O)C2CCCN2S(=O)(=O)c2ccc(Cl)cc2)c(C)c1Sc1ccc([N+](=O)[O-])cc1 (centres undefined)	i	i	i	67	i	i
Cc1cccc(NC(=S)NNC(=O)CC(C)O)c1C (centres undefined)	i	i	i	57	i	i
C=CCc1cc(Cl)ccc1OCCCCn1ccnc1	i	i	i	68	i	i
CN(CC(=O)NC1CCCC1)S(=O)(=O)c1ccccc1	i	i	i	i	nt	nt
Cc1cccc(CN2CCN(C3CCC(C)CC3)CC2)c1 (centres undefined)	i	i	i	55	28	i	AlphaScreen DR=i
SMILES	GPR151 activ	FBW7 activator	TEAD-YAP block	MITF inh	MITF confirm	AlphaScreen intf2	others
CCCCN1C(=O)c2ccc([N+](=O)[O-])cc2C1=O	i	i	i	i	nt	nt
O=C(/C=C/c1ccc2c(c1)OCO2)c1ccncc1	i	i	i	i	nt	nt
N#Cc1ccsc1NC(=O)CNCC1CCCO1 (centres undefined)	i	i	i	60	i	i
O=[N+]([O-])c1ccc(N2CCN(S(=O)(=O)c3ccccc3)CC2)cc1NC1CC1	i	i	i	71.2	i	i
O=C(CNCc1cccnc1)Nc1ccc(C2CCCCC2)cc1	i	i	i	59	i	i
COc1cc(OC)c(OC)cc1CN1CCN(C2CCCCC2)CC1	i	i	i	67.0	i	i
O=C(c1cc(=O)c2ccccc2o1)N1CCCC1	i	i	i	i	nt	nt
CN1CCN(Cc2cc(Br)c(O)c3ncccc23)CC1	i	i	84	105	113	101
O=S(=O)(Nc1ccc2cn[nH]c2c1)c1ccc2ccccc2c1	i	i	i	i	nt	nt
CCCN(CCC)CCNC(=O)c1nn(-c2cc(OC)cc(OC)c2)c(=O)c2ccccc12	i	i	i	i	nt	nt
COc1cc(/C=C2/C(=N)N3N=C(c4ccccc4C)SC3=NC2=O)ccc1OCCOc1ccccc1C	i	i	i	i	nt	nt
COCCOC(=O)C1=C(C)NC2=C(C(=O)CC(c3cccs3)C2)C1c1ccccc1F (centres undefined)	i	i	i	i	nt	nt
O=[N+]([O-])c1ccc(N2CCN(Cc3cccnc3)CC2)cc1	i	i	i	59	i	i
CC(C)CC(=O)Nc1ccc(N2CCC(C)CC2)cc1	i	i	i	i	nt	nt
CC(=O)CC1=C(C(=O)O)N2C(=O)C(N)C2SC1 (centres undefined)	i	i	i	61	30	i	AlphaScreen DR=i
CC(=O)N1CCN(CC(=O)N2CCc3ccccc3C2)CC1	i	i	i	83	i	i
CCOc1ccc(NCC(=O)Nc2ccc(F)cc2)cc1	i	i	i	68	i	i
CCCCSC1=C(C#N)C(c2cccc([N+](=O)[O-])c2)C(C(C)=O)=C(C)N1 (centres undefined)	i	i	i	63	i	i
COc1ccc(-c2csc3ncnc(NCCN4CCOCC4)c23)cc1	i	i	i	82	i	i
C=CCc1cc(OC)ccc1OCCCCn1ccnc1	i	i	i	78	i	i
CCCCNC(=O)CCCCCn1nnc2ccccc2c1=O	i	i	i	73	i	i
COc1cc(OC)c(OC)cc1CN1CCN(C2CCN(Cc3ccccc3)CC2)CC1	i	i	i	58.5	i	i
c1cc2c(cc1CNCC1CCCCC1)OCO2	i	i	i	58.2	i	i
O=C(CN1C(=O)C2(SCC(=O)N2c2ccc(F)cc2)c2ccccc21)NCCc1ccccc1 (centres undefined)	i	i	i	i	nt	nt
O=[N+]([O-])c1ccc(S(=O)(=O)N2CCN(Cc3cccc(Br)c3)CC2)cc1	i	i	i	77	i	i
SMILES	GPR151 activ	FBW7 activator	TEAD-YAP block	MITF inh	MITF confirm	AlphaScreen intf2	others
CC(C)(C)C(=O)COC(=O)c1cccc(N2C(=O)c3ccccc3C2=O)c1	i	i	i	53	i	i
Cc1cc(C)n(-c2ccc(N)cc2C(=O)O)n1	i	i	i	i	nt	nt
Cc1nc2n(C)c3ccccc3n2c1C(=O)NN	i	i	54	95	i	i
N/N=C/C1=C(N2CCOCC2)C(=C\c2ccc(Cl)cc2)/CC1	i	i	i	i	nt	nt
CCN(CC)CCn1c(=S)sc2c(=O)n(-c3ccccc3)c(SCc3ccccc3Cl)nc21	i	i	i	i	nt	nt
c1ccc(-c2ccccc2OCCN2CCOCC2)cc1	i	i	i	78	i	i
CC1CCCC(N2CCN(Cc3cccc(F)c3)CC2)C1 (centres undefined)	i	i	i	68.6	i	i
C=CCOc1ccc(/C=C2/C(=O)ON=C2C)cc1Br	i	i	i	i	nt	nt
O=C(CN1CCCCC1)Nc1ccccc1N1CCOCC1	i	i	i	59.5	i	i
Cc1nn(-c2ccc(N3CCN(S(=O)(=O)c4ccc(F)cc4F)CC3)nn2)c(C)c1C	i	i	i	i	nt	nt

Screens as filed in PubChem BioAssay.
